Assay [1] relates to TRPC4 beta (transient receptor potential cation channel C4), mouse. Briefly: activators of mouse TRPC4 channel, confirmation, cell-based, Fluo4 calcium, HEK293 TRPC4beta/mu-opioid, duplicates, 10 µM (AID 2426;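 active = fluorescence ratio normalized to control raised more than 50% in primary screen plus both repeat runs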). The note with it: Fluo4 calcium fluorescence, at 10 µM; stronger effect = higher value.
Assay [2] concerns transient receptor potential cation channel C4 beta (TRPC4), mouse. Briefly: activators of mouse TRPC4 channel, confirmation, cell-based, second round, Fluo4, HEK293 TRPC4beta/mu-opioid, 1 µM (AID 2461;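 active = primary screen active and over 50% activation in each of two duplicate runs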). The note with it: Fluo4 calcium fluorescence, at 1 µM; stronger effect = higher value.
The subject of assay [3] is TRPC4 (transient receptor potential cation channel C4 beta), mouse. Nature of the assay: positive allosteric modulators of mouse TRPC4, confirmation, cell-based, second round, Fluo-4, HEK293 TRPC4beta/mu-opioid, 1 µM (AID 2554;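 active = primary screen hit whose fluorescence ratio, in both repeats, exceeds the weak agonist control mean by 3 SD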). The note with it: DAMGO EC20, Fluo-4 calcium flux, at 1 µM; stronger effect = higher value. A general note: Calcium flux is commonly read through the fluorescence of an indicator in the cells.

Assay [4] has as its system TRPC4 beta (transient receptor potential cation channel C4), mouse. Nature of the assay: positive allosteric modulators of mouse TRPC4, confirmation, cell-based, Fluo-4, HEK293 TRPC4beta/mu-opioid (AID 2555). As to conditions: DAMGO EC20, Fluo-4 calcium flux, at 10 µM; stronger effect = higher value.
The target of assay [5] is Short transient receptor potential channel 4 (Mus musculus) (UniProt Q9QUQ5). Nature of the assay: inhibitors of mouse TRPC4 channel, confirmation, cell-based, Fluo4, HEK293 TRPC4beta/mu-opioid (AID 2636;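 active = calcium signal cut by more than 3 SD below the full-agonist control yet still positive, in both repeats and the earlier primary screen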). The note with it: DAMGO, Fluo4 calcium flux, at 10 µM; stronger effect = higher value.
Short transient receptor potential channel 4 (Mus musculus), sequence (Q9QUQ5 whole entry, looked up): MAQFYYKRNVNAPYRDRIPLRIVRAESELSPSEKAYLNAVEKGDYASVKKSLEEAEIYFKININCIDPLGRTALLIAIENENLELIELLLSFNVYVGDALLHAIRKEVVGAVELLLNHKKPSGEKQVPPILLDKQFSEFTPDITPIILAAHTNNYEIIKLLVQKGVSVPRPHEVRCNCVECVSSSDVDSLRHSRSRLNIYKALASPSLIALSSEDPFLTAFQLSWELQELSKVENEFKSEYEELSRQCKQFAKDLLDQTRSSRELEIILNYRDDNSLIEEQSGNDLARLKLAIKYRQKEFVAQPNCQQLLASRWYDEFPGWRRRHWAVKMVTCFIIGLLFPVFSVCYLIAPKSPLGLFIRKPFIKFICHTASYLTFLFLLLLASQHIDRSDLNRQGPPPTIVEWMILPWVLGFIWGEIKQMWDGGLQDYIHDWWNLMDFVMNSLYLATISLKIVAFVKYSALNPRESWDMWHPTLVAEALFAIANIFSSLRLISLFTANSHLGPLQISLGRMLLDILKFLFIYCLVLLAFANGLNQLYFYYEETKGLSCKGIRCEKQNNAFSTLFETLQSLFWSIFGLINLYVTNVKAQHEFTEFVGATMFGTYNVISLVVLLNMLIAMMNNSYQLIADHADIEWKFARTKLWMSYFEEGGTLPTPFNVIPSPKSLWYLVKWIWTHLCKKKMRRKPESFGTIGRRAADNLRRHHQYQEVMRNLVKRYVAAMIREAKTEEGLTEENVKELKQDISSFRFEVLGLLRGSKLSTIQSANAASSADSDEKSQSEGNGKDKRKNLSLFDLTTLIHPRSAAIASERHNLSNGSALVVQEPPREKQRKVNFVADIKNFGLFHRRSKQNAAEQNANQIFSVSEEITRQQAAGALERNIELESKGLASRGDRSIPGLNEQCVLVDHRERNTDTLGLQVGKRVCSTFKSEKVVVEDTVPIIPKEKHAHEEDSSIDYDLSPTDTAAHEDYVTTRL
The target is the same in assay [6]. Nature of the assay: inhibitors of mouse TRPC4 channel, confirmation, cell-based, second round, Fluo4, HEK293 TRPC4beta/mu-opioid, 1 µM (AID 2637;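 active = calcium signal ratio cut to more than 3 SD under the fully stimulated control mean yet still positive, in both repeats and the primary screen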;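 as to inhibition: percent of integrated ratio relative to wells lacking test compound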). As to conditions: Fluo4 calcium flux, DAMGO, at 1 µM; stronger effect = higher value.
Assay [7] has the same target. Briefly: mouse TRPC4 channel activators, dose response, cell-based, HEK293 TRPC4/mu-opioid, Fluo-4 calcium (AID 434937;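 active = primary screen activator hit with a dose response curve and TRPC4 channel activation at any tested dose; inactive = no activation, no dose response, or not a primary hit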).
Assay [8] has the same target. Nature of the assay: TRPC4 positive allosteric modulators, dose response, cell-based, HEK293 TRPC4/mu-opioid, Fluo-4 calcium, EC20 DAMGO (AID 434941;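 active = earlier screen potentiator hit that boosts the TRPC4 ion channel at some dose, with a dose response; inactive = no potentiation, no dose response, or not a prior hit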;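 also: calcium entry triggered by an EC20 dose of DAMGO at the co-expressed mu-opioid receptor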).
Assay [9] has as its target Short transient receptor potential channel 6 (Mus musculus) (UniProt Q61143). Briefly: inhibition of mouse TRPC6 channel, confirmation, selectivity assay for TRPC4 inhibitor project, cell-based, HEK293, membrane potential dye, duplicate (AID 434948;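 active = active in primary screen and both duplicates, each dropping signal beyond three positive-control SD with fluorescence still positive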). As to conditions: HEK293 TRPC6, membrane potential dye fluorescence, at 10 µM, stimulated with maximal-effect acetylcholine; stronger effect = higher value.

Assay [10] has the same target. Nature of the assay: activation of mouse TRPC6 channel, confirmation, selectivity assay for TRPC4 activator project, cell-based, HEK293, membrane potential dye, duplicate (AID 434950;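 active = membrane potential signal rise above negative control mean plus 3 SD in both duplicates, also active in the earlier TRPC4 screen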). As to conditions: HEK293 TRPC6, membrane potential fluorescence, at 10 µM; stronger effect = higher value.
Assay [11] shares this target. Nature of the assay: TRPC6 potentiation by TRPC4 potentiator hits, confirmation, selectivity assay for TRPC4 potentiator project, HEK293 cells, membrane potential dye, duplicate (AID 434952;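 active = compound raising the membrane signal above positive-control mean plus 3 SD in both repeats, and a primary screen hit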). As to conditions: HEK293 TRPC6, membrane potential dye fluorescence, at 10 µM, maximal acetylcholine added after compound; stronger effect = higher value.
Assay [12] addresses Short transient receptor potential channel 4 (Mus musculus) (UniProt Q9QUQ5). Nature of the assay: calcium flux activators in TRPC4/5HT1a cells, counter-screen for TRPC4 activator project, cell-based, second counter screen, HEK293 TRPC4/5HT1a, Fluo-4 (AID 434977;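 active = calcium signal rise above buffer-control mean plus 5 SD in both duplicates, and also a hit in the primary screen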). The note with it: Fluo-4 calcium flux, at 10 µM; stronger effect = higher value.
A short description of assay [13]: calcium flux inhibitors in TRPC4/5HT1a cells, confirmation, counter-screen for TRPC4 inhibitor project, cell-based, second counter screen, HEK293 TRPC4/5HT1a, Fluo-4 (AID 434978;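 active = primary screen active whose calcium signal fell more than 3 SD beyond the full-serotonin control mean in both duplicate plates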;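 as to outcome: serotonin given first at submaximal then at maximal dose after compound preincubation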). As to conditions: Fluo-4 calcium flux, at 10 µM, serotonin added to trigger calcium flux; stronger effect = higher value.
Assay [14] has as its system TRPC4 (mouse), co-expressed with 5HT1a in HEK293. Briefly: calcium flux potentiators in TRPC4/5HT1a cells, confirmation, counter-screen for TRPC4 potentiator project, cell-based, second counter screen, HEK293 TRPC4/5HT1a, Fluo-4 (AID 434979;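 active = signal rise over 3 SD above mean of control wells given weak agonist, in both repeats and first screen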). As to conditions: Fluo-4 calcium flux, at 10 µM, serotonin added at its EC20 dose; stronger effect = higher value.
Assay [15] can be described thus: calcium flux activation in mu-opioid HEK293 cells, confirmation, counter-screen for TRPC4 activator project, cell-based, HEK293 mu-opioid receptor line (AID 449723;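 active = hit in primary screen, with calcium signal over 5 SD above buffer well mean in both duplicates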;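 also: counter screen cells carry the mu-opioid receptor alone and lack TRPC4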). As to conditions: Fluo-4 calcium fluorescence, at 10 µM; stronger effect = higher value.
The nature of assay [16]: calcium flux enhancement in mu-opioid HEK293 cells, confirmation, counter-screen for TRPC4 allosteric potentiator project, cell-based, HEK293 mu-opioid receptor line (AID 449724;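 active = calcium signal rise more than 3 SD above the low-dose agonist control mean, in both duplicate plates and the primary screen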;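 also: HEK293 cells carrying mu-opioid receptor only with no TRPC4 channel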). The note with it: Fluo-4 calcium flux, at 10 µM, compound added before EC20 DAMGO stimulus; stronger effect = higher value.

For part of these data: Measured potencies and affinities stand elsewhere. Active and inactive are the calls of the source.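 The calls were made as follows, unless noted: active = primary screen hit whose calcium fluorescence ratio, in both repeats, exceeds the weak agonist control mean by 3 SD; inactive = the rest.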

Short transient receptor potential channel 6 (Mus musculus), sequence (Q61143 whole entry, looked up): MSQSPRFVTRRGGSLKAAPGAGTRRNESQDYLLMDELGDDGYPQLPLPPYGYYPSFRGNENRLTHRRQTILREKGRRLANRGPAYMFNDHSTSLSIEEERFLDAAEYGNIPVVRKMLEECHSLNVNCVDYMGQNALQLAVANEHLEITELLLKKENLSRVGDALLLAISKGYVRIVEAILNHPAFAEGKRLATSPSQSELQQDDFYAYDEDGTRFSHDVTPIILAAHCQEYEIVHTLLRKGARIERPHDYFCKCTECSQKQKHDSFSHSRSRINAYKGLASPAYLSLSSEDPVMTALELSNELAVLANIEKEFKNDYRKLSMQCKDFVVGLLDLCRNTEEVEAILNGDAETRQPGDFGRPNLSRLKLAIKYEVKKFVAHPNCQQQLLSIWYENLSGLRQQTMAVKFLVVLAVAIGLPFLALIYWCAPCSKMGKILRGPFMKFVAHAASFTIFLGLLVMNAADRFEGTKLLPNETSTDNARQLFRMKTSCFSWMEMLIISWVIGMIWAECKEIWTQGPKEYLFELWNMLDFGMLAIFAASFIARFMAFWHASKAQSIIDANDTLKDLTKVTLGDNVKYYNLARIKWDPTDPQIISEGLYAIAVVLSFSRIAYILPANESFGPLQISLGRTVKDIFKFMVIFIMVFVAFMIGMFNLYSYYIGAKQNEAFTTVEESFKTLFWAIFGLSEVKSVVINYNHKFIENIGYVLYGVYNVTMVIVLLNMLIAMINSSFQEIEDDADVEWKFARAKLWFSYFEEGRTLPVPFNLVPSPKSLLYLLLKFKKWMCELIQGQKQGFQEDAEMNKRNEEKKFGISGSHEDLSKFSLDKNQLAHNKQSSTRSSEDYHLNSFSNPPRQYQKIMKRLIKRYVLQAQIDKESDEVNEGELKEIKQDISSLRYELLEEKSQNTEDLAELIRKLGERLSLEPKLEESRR

Regarding `O=C(COC(=O)Cn1cnc2ccccc2c1=O)Nc1ccccc1Sc1ccc(Cl)cc1`, the result in assay [1], in assay [2], in [3], in [4], in assay [7] and in assay [8] was inactive. The outcome in [9], in assay [10], in assay [11], in assay [12], in assay [14] and in assay [15] was inactive. For the same molecule, the result in assay [16] was inactive. The inhibition in [5] is 62% (active); in assay [6], 43% (active); in [13] it was 26.1% (active).
Take `Cc1cccn2cc(-c3c[nH]c4ccccc34)nc12`: the outcome in assay [1], in [2], in assay [3], in [4], in assay [5] and in assay [6] was inactive. The result in assay [7], in assay [8], in assay [10], in [11], in [12] and in assay [14] was inactive. Besides, the outcome in assay [15] and in assay [16] was inactive. Besides, the inhibition in assay [9] was 33% (active); in assay [13] it was 35.1% (active).
Regarding `CN(C)CCN1C(=O)C2C(C(=O)Nc3cc(Cl)cc(Cl)c3)C3C=CC2(O3)C1C(=O)NC1CCCCC1` (stereo not given), the result in assay [1], in [2], in assay [3], in [4], in assay [6] and in assay [7] was inactive. Besides, the outcome in [8], in [9], in assay [10], in [11], in assay [12] and in [13] was inactive. Besides, the result in assay [14], in [15] and in [16] was inactive. Further, the inhibition in assay [5] is 71% (active).
Regarding `Cc1cccc2nc(CSc3ccc(Cl)cc3)cn12`, the result in assay [1], in assay [2], in assay [3], in [4], in assay [7] and in [8] was inactive. Besides, the result in assay [9], in assay [10], in assay [11], in assay [12], in [14] and in assay [15] was inactive. Moreover, the outcome in assay [16] was inactive. Moreover, the figures for the inhibition in assay [5], in assay [6] and in [13] were 90% (active), 52% (active) and 21.9% (active), respectively.
In the case of `OCc1ccccc1CNCc1ccccc1`, the outcome in assay [1], in assay [2], in assay [3], in [4], in [7] and in [8] was inactive. Moreover, the result in assay [9], in assay [10], in assay [11], in [12], in [14] and in assay [15] was inactive. Further, the outcome in [16] was inactive. Besides, the inhibition is 95% (active) in assay [5], 52% (active) in assay [6] and 18.7% (active) in assay [13].
On to `Cc1cc(N2CCCCCC2)nc2ccccc12`, for which the result in [1], in assay [2], in assay [3], in assay [4], in assay [7] and in assay [8] was inactive. The outcome in [9], in assay [10], in [11], in assay [12], in assay [14] and in assay [15] was inactive. The outcome in [16] was inactive. Besides, the inhibition in assay [5] was 87% (active); in assay [6], 55% (active); in assay [13], 15.6% (active).
As to `COc1ccc2c(c1)sc(N)[n+]2Cc1cc(C)cc2cccnc12`, the outcome in assay [1], in [2], in assay [3], in assay [4], in assay [6] and in [7] was inactive. Also, the outcome in [8], in assay [10], in assay [11], in assay [12], in assay [14] and in [15] was inactive. For the same molecule, the outcome in [16] was inactive. The inhibition in assay [5] was 99% (active); in assay [9], 37% (active); in [13], 28.6% (active).
For `COc1ccccc1N1CCc2c(C)nc3c(OC)cccc3c21`, the outcome in [1], in assay [2], in assay [3], in assay [4], in assay [7] and in assay [8] was inactive. The outcome in assay [10], in assay [11], in [12], in assay [14], in assay [15] and in [16] was inactive. Further, the inhibition was 92% (active) in [5], 44% (active) in assay [6], 29% (active) in assay [9] and 16.3% (active) in assay [13].
Turning to `CCN(C(=O)c1c(-c2ccccc2Cl)noc1C)C1CCCCC1`, the result in assay [1], in assay [2], in [3], in [4], in assay [6] and in assay [7] was inactive. The outcome in assay [8], in assay [9], in assay [10], in [11], in [12] and in assay [14] was inactive. The outcome in assay [15] and in assay [16] was inactive. The inhibition in [5] was 71% (active); in assay [13], 38.5% (active).
As to `CN(CC(=O)NC1CCCc2ccccc21)C1CCCCC1` (stereo not given), the outcome in assay [1], in [2], in [3], in assay [4], in assay [6] and in assay [7] was inactive. Further, the result in assay [8], in [9], in assay [10], in [11], in [12] and in [13] was inactive. For the same molecule, the result in assay [14], in assay [15] and in assay [16] was inactive. In addition, in assay [5], the inhibition was 80% (active).
Regarding `COc1ccc(Nc2c3c(nc4ccccc24)CCC3)cc1`, the outcome in [1], in assay [2], in [3], in assay [4], in assay [6] and in assay [7] was inactive. Besides, the outcome in assay [8], in assay [9], in [10], in [11], in [12] and in [14] was inactive. Moreover, the outcome in assay [15] and in assay [16] was inactive. Besides, the inhibition in assay [5] is 98% (active); in assay [13] it was 22.1% (active).
`COc1ccc(C(c2nnnn2C2CCCC2)N2CCN(c3ccccc3)CC2)cc1` (stereo not given): the result in [1], in assay [2], in assay [3], in [4], in assay [6] and in assay [7] was inactive. The outcome in [8], in [9], in assay [10], in [11], in [12] and in assay [13] was inactive. Also, the result in assay [14], in [15] and in assay [16] was inactive. The inhibition in [5] is 52% (active).
With `CN(C)CCCN(Cc1cc2cc3c(cc2[nH]c1=O)OCO3)C(=S)NCc1ccco1`, the result in [1], in [2], in assay [3], in assay [4], in assay [7] and in assay [8] was inactive. The molecule was classed as inactive in assay [9], in assay [10], in assay [11], in [12], in [14] and in assay [15]. Moreover, in assay [16], the outcome was inactive. For the same molecule, the inhibition in assay [5] was 93% (active); in [6] it was 69% (active); in assay [13], 26.8% (active).
For the molecule `O=C(Nc1cccc(Cl)c1)N1CCN2C(=O)c3ccccc3C12c1ccccc1` (stereo not given), the result in [1], in assay [2], in assay [3], in assay [4], in assay [6] and in [7] was inactive. Further, the outcome in [8], in assay [9], in assay [10], in assay [11], in assay [12] and in [13] was inactive. The outcome in assay [14], in assay [15] and in [16] was inactive. For the same molecule, the inhibition in assay [5] was 69% (active).
With `S=C(Nc1ccccc1)Nc1cc(Cl)ccc1Oc1ccccc1`, the outcome in assay [1], in [2], in assay [3], in assay [4], in [6] and in [7] was inactive. Besides, the outcome in assay [8], in assay [9], in assay [10], in [11], in assay [12] and in assay [14] was inactive. Besides, the result in assay [15] and in assay [16] was inactive. Also, the values for the inhibition in assay [5] and in [13] were 78% (active) and 40.2% (active), respectively.

One may read the inhibition as the change of the read-out against control, counted positive when it falls.
